# A selection: hits, their analogues and other compounds. The true share with any hit is near 3.2%.
# Nrf2 activator: activators of Nrf2 (ARE) signaling; Potency, µM (top dose mostly 46.1 µM), for inactives: at the top dose activation, usual class: activators; AREc32 ARE-luciferase reporter (MCF7-derived line), luminescence, 24 h; actives 0.31% (n = 410,000); further: potency means the concentration at half of the fitted maximal effect; % of control where 0% means no effect; nearly all actives have a fitted effect of over 65% in size
#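 ARE-driven firefly luciferase activity in AREc32 cells measured after a 24 hr compound exposure at 37 deg C, using Steady-Glo reagent and a 30 min room-temperature hold.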
# p53 reactivation: re-activators of mutant p53 | H1299 p53-A138V BP100-luciferase reporter, luminescence, 24 h | Potency, µM (titrated, usually from 92.2 µM), inactives show top-dose activity change, positive = activation, usual class: activators | actives 0.063% (n = 320,000) | AID 504706; further: potency means the concentration at half of the fitted maximal effect; % of control where 0% means no effect; nearly all actives have a fitted effect of over 45% in size
#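 H1299 (p53-null), stable ts p53-A138V + BP100-Luc; 1000 cells/well, Opti-MEM/10% FBS; cpd 4 pt, 1:5; 24 h, 37 deg C, 5% CO2; detection reagent 10 min RT; luminescence.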
# Nrf2 block: inhibitors of Nrf2 signaling | A549 ARE-Fluc reporter, luciferase luminescence, 18-24 h | Potency, µM (titrated, usually from 46 µM), for inactives: at the top dose activity change, negative = inhibition, actives largely listed as inhibitors | actives 2.1% (n = 360,000); further: potency means the concentration at half of the fitted maximal effect; on the % scale 0 is the no-effect control and ±100 the full control effect; nearly all actives have a fitted effect of over 60% in size
#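 Cells were seeded and rested 2 h, then exposed to compounds for 18-24 h. CellTiter-Fluor was read first as a viability measure. BugLite was added 15 min before the final luminescent read of ARE-luciferase activity in A549 cells.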
# A549 tox: A549 cytotoxicity, counter-screen for Nrf2 inhibitors; A549 ARE-Fluc cells, CellTiter-Fluor viability, 18-24 h; actives 0.16% (n = 390,000); Potency, µM (doses to about 46 µM), for the others: at the top dose activity change, negative = cytotoxicity, most hits filed as inhibitors; further: potency means the concentration at half of the fitted maximal effect; on the % scale 0 is the no-effect control and ±100 the full control effect
#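 A549 ARE-Fluc cells in 5% FBS OPTI-MEM, 5000 cells/well, rested 2 h then exposed to compounds in concentration-response for 18-24 h at 37 °C. Viability by CellTiter-Fluor fluorescence (Ex 405/Em 525) after 30 min; luciferase luminescence (BugLite, 15 min, RT) read afterwards.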
# BRCA1 expr act: activators of BRCA1 expression; actives 1.1% (n = 380,000); MCF7-BRCA1-FFLuc reporter, luminescence, 48 h; response scale: scaled: vehicle 0%, 10 µM genistein 100%; Potency, µM (titrated, usually from 46.1 µM), inactives show at the top dose activation, actives largely listed as activators; further: potency means the concentration at half of the fitted maximal effect; nearly all actives have a fitted effect of over 80% in size
#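 First, MCF7-BRCA1-FFLuc cells (2000/well) attach for 2 h; next, compounds are pin-added and incubated 48 h at 37 °C; finally, luciferase reagent is added and luminescence read after 15 min.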
# IL-2 act: activators of IL-2 | IL-2 activation reporter assay, cell-based qHTS; stimulated with anti-CD3/CD4/CD28 beads; in transgenic mouse T cells | activation, % (series mostly up to about 46 µM) | actives 0.065% (n = 360,000) | AID 652025; in the data active means activation above about 50%; inconclusive means mostly about 30% to 49%; further: 0% is about no effect
#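 Unstimulated transgenic mouse T cells, 750 per well, received compound and, after 60 minutes, anti-CD3/anti-CD4 bead plus anti-CD28 stimulation. EGFP and DsRed were quantified after 18 hours.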
# * marks the source's active call; other numbers are inactive results; ? = inconclusive; . = not tested or not shown. Unless noted, the call rests on the fitted dose curve; in most records, active means well fitted curve in the direction sought with a large enough effect; inconclusive means small, poorly fitted or top-dose-only effect, or another doubt; inactive means no such curve, though single readings can be large; an effect the other way counts as inactive or inconclusive.
SMILES,Nrf2 activator,p53 reactivation,Nrf2 block,A549 tox,BRCA1 expr act,IL-2 act
Oc1ccc(/C=C/c2ccccc2)c2cccnc12,.,.,?,-5%,.,.
COc1cccc(Nc2ncnc3sccc23)c1,4%,?,6%,-16%,?,1
CCOC(=O)c1c(-c2ccc(F)cc2)csc1/N=C/N(C)C,3%,-5%,16µM*,?,-3%,1
CCC(=O)Nc1nnc(S(=O)(=O)N(C)Cc2ccc(Cl)cc2)s1,-1%,.,2%,2%,.,.
c1ccn2cc(CSc3nnc4ccccn34)nc2c1,0%,?,?,1%,?,1
COc1ccc(-c2noc(CSc3nnc(C)n3-c3ccc(C)c(C)c3)n2)c(OC)c1,8%,.,-29%,-3%,.,.
Cc1cc(C)n2nc(SCC(=O)c3cc(C)n(CC4CCCO4)c3C)nc2n1 (configuration not stated),2%,-2%,10µM*,-5%,-18%,1
CC(=O)N1CCC(C(=O)Nc2nnc(C(C)C)s2)CC1,.,.,10%,-2%,0%,.
O=C(c1cccs1)N1CCc2ccccc21,?,.,?,2%,7.9µM*,-2
COc1ccc(OC)c(/C=C/c2nc3ccccc3[nH]c2=O)c1,6%,-1%,-17%,-1%,-45%,139*
O=C(NC1CCN(Cc2ccccc2)CC1)c1ccc(S(=O)(=O)NCc2ccco2)cc1,0%,-1%,6.5µM*,-12%,-26%,-2
CCOc1ccc(C(=O)Nc2cnn(Cc3ccc(Cl)c(Cl)c3)c2)cc1,2%,0%,23µM*,?,-47%,-2
CCCN(CCC)C(=O)Cn1nnc2sc(-c3ccccc3)cc2c1=O,?,.,4%,0%,.,.
CCN(CC)CCCNc1ccc2ncn3c4ccc(O)cc4c(=O)c1c23,26%,.,?,?,-79%,124*
Cc1cc(OC(C)C(=O)Nc2ccncc2)ccc1Cl (configuration not stated),-1%,-47%,18µM*,-3%,-4%,-1
O=C(Nc1nnc(CSCc2ccc(Cl)cc2)s1)c1cccc([N+](=O)[O-])c1,0%,-12%,?,-16%,-28%,-2
NNc1nc(-c2ccccc2)cc(-c2ccccc2O)n1,0%,0%,?,12%,-83%,1
Cc1cc(/C=C2\C(=O)NN(c3ccccc3)C2=O)c(C)n1-c1ccccc1O,5%,12%,10%,-10%,10µM*,1
N/C(=N\OC(=O)Cc1ccc(-c2ccccc2)cc1)c1ccccn1,0%,?,?,-7%,73%,-2
S=C(NCCCc1cnc[nH]1)NCCCN(Cc1ccc(Cl)cc1)c1cc(-c2ccccc2)ccn1,.,.,-19%,-24%,0%,.
Brc1cc(Br)c2ncnc(N3CCCCC3)c2c1,0%,4%,26µM*,?,-91%,0
CC(=O)c1sc(N/N=C\c2ccc(Br)cc2)nc1C,20%,?,22%,1%,3.5µM*,17
CCCC(=O)N1CCN(c2ccc(NC(=O)c3ccc([N+](=O)[O-])o3)cc2Cl)CC1,?,-11%,16µM*,?,-74%,-2
O=C(Cc1ccc([N+](=O)[O-])cc1)c1ccc(O)cc1O,-1%,13%,-19%,14%,10µM*,1
Cc1ccc2cc(NC(=O)c3ccc(C(C)(C)C)cc3)ccc2n1,-2%,9%,?,-15%,?,-2
Cc1cc(C(=O)CSc2n[nH]c(N)n2)c(C)n1-c1cccc(F)c1,-1%,22%,?,-1%,13µM*,-1
Cc1ccc(S(=O)(=O)N2CCOCC2)cc1C(=O)N(C)CCOc1ccc(Cl)cc1,0%,-5%,?,-13%,-52%,0
